# Reference: PubChem BioAssay AID1159580 (chemical genetic matrix, 2015)
# Values joined by “and” are separate entries in the source; they are usually repeats but may differ in a detail not shown here. Identical values can stand only once. Hit rate of the full screen: of about 5,500 compounds, about 2,000 (36%) were called active. About 18% were inconclusive and are not listed. Some of the results follow. A number with no mark means an inactive call. Cut-off read from the data, not from the text of the source: active = normalized growth mostly below about 0.91 (no sharp cut-off); inconclusive = no clear call, values can overlap the other calls; inactive = mostly above about 0.92.
# Test: chemical genetic growth profiling, strain panel (AID 1159580);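 note: tested at 20 µM; growth read once vehicle control cultures reached saturation at 30 °C; 1 = growth at the plate median or of vehicle wells; lower values mean less growth of the strain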
# Conditions: growth OD
# [1] = S. cerevisiae deletion strains, locus YJR075W, strain HOC1, active compounds read low
# [2] = S. cerevisiae deletion strains, locus YMR263W, strain SAP30, active compounds read low
# [3] = S. cerevisiae deletion strains, locus YMR307W, strain GAS1, active compounds read low
# [4] = S. cerevisiae deletion strains, locus YNL128W, strain TEP1, active compounds read low
# [5] = S. cerevisiae deletion strains, locus YNL153C, strain GIM3, active compounds read low
# [6] = S. cerevisiae deletion strains, locus YPL055C, strain LGE1, active compounds read low
smiles,measurement,setting,value
CCSC(N)=Nc1ccc(C(F)(F)F)cc1,normalized growth,"S. cerevisiae deletion strains, locus YAL040C, strain CLN3, active compounds read low",0.942
same,normalized growth,"S. cerevisiae deletion strains, locus YCL061C, strain MRC1 (second series), active compounds read low",0.997
same,normalized growth,"S. cerevisiae deletion strains, locus YDR363W, strain ESC2, active compounds read low",0.98
same,normalized growth,"S. cerevisiae deletion strains, locus YER002W, strain NOP16, active compounds read low",1.03
same,normalized growth,"S. cerevisiae deletion strains, locus YGR229C, strain SMI1, active compounds read low",0.931
same,normalized growth,[1],1.01
same,normalized growth,[2],1
same,normalized growth,[3],1
same,normalized growth,[4],1.01
same,normalized growth,[5],1
same,normalized growth,"S. cerevisiae deletion strains, locus YNL175C, strain NOP13, active compounds read low",1.01
same,normalized growth,"S. cerevisiae deletion strains, locus YNL197C, strain WHI3, active compounds read low",1.03
same,normalized growth,"S. cerevisiae deletion strains, locus YNL224C, strain SQS1, active compounds read low",0.997
same,normalized growth,"S. cerevisiae deletion strains, locus YOR083W, strain WHI5 (second series), active compounds read low",0.989
same,normalized growth,[6],0.986
O=S(=O)(N/N=C\c1ccc(Cl)cc1)c1ccc(-c2ccccn2)s1,normalized growth,"S. cerevisiae deletion strains, locus YAL013W, strain DEP1, active compounds read low",0.973
same,normalized growth,"S. cerevisiae deletion strains, locus YAR019C, strain CDC15, active compounds read low",0.993
same,normalized growth,"S. cerevisiae deletion strains, locus YBL105C, strain PKC1, active compounds read low",0.981
same,normalized growth,"S. cerevisiae deletion strains, locus YBR135W, strain CKS1, active compounds read low",0.98
same,normalized growth,"S. cerevisiae deletion strains, locus YBR136W, strain MEC1, active compounds read low",0.982
same,normalized growth,"S. cerevisiae deletion strains, locus YBR160W, strain CDC28, active compounds read low",0.969
same,normalized growth,"S. cerevisiae deletion strains, locus YBR229C, strain ROT2, active compounds read low",0.994
same,normalized growth,"S. cerevisiae deletion strains, locus YDL017W, strain CDC7, active compounds read low",0.978
same,normalized growth,"S. cerevisiae deletion strains, locus YDL028C, strain MPS1, active compounds read low",0.969
same,normalized growth,"S. cerevisiae deletion strains, locus YDL101C, strain DUN1, active compounds read low",0.979 and 0.977
same,normalized growth,"S. cerevisiae deletion strains, locus YDL108W, strain KIN28, active compounds read low",0.976
same,normalized growth,"S. cerevisiae deletion strains, locus YDL132W, strain cdc53, active compounds read low",0.975
same,normalized growth,"S. cerevisiae deletion strains, locus YDL134C, strain PPH21, active compounds read low",0.931
same,normalized growth,"S. cerevisiae deletion strains, locus YDL214C, strain PRR2, active compounds read low",0.98
same,normalized growth,"S. cerevisiae deletion strains, locus YDR052C, strain DBF4, active compounds read low",0.97
same,normalized growth,"S. cerevisiae deletion strains, locus YDR054C, strain cdc34, active compounds read low",0.979
same,normalized growth,"S. cerevisiae deletion strains, locus YDR150W, strain NUM1, active compounds read low",0.976
same,normalized growth,"S. cerevisiae deletion strains, locus YDR226W, strain ADK1, active compounds read low",0.988
same,normalized growth,"S. cerevisiae deletion strains, locus YDR477W, strain SNF1, active compounds read low",0.958
same,normalized growth,"S. cerevisiae deletion strains, locus YEL061C, strain CIN8, active compounds read low",0.935
same,normalized growth,"S. cerevisiae deletion strains, locus YER123W, strain YCK3, active compounds read low",0.96
same,normalized growth,"S. cerevisiae deletion strains, locus YER133W, strain GLC7, active compounds read low",0.99
same,normalized growth,"S. cerevisiae deletion strains, locus YFL009W, strain cdc4, active compounds read low",0.974
same,normalized growth,"S. cerevisiae deletion strains, locus YFL029C, strain CAK1, active compounds read low",0.994
same,normalized growth,"S. cerevisiae deletion strains, locus YFR003C, strain YPI1, active compounds read low",0.976
same,normalized growth,"S. cerevisiae deletion strains, locus YFR019W, strain FAB1, active compounds read low",0.976
same,normalized growth,"S. cerevisiae deletion strains, locus YFR028C, strain CDC14, active compounds read low",0.973
same,normalized growth,"S. cerevisiae deletion strains, locus YGR040W, strain KSS1, active compounds read low",0.96
same,normalized growth,"S. cerevisiae deletion strains, locus YGR052W, strain FMP48, active compounds read low",0.947
same,normalized growth,"S. cerevisiae deletion strains, locus YGR078C, strain PAC10, active compounds read low",0.975
same,normalized growth,"S. cerevisiae deletion strains, locus YGR092W, strain DBF2, active compounds read low",0.942
same,normalized growth,"S. cerevisiae deletion strains, locus YHR030C, strain SLT2, active compounds read low",0.797 and 1.04
same,normalized growth,"S. cerevisiae deletion strains, locus YHR079C, strain IRE1, active compounds read low",1.07
same,normalized growth,"S. cerevisiae deletion strains, locus YHR082C, strain KSP1, active compounds read low",1.02
same,normalized growth,"S. cerevisiae deletion strains, locus YHR087W, strain rtc3, active compounds read low",0.998
same,normalized growth,"S. cerevisiae deletion strains, locus YHR205W, strain SCH9, active compounds read low",0.983
same,normalized growth,"S. cerevisiae deletion strains, locus YIL147C, strain SLN1, active compounds read low",0.975
same,normalized growth,"S. cerevisiae deletion strains, locus YJL095W, strain BCK1, active compounds read low",0.961
same,normalized growth,"S. cerevisiae deletion strains, locus YJL128C, strain PBS2, active compounds read low",0.946
same,normalized growth,"S. cerevisiae deletion strains, locus YJL157C, strain FAR1, active compounds read low",0.98
same,normalized growth,"S. cerevisiae deletion strains, locus YJL187C, strain SWE1, active compounds read low",1.02
same,normalized growth,"S. cerevisiae deletion strains, locus YJR016C, strain ILV3, active compounds read low",0.976
same,normalized growth,"S. cerevisiae deletion strains, locus YJR043C, strain POL32, active compounds read low",0.947
same,normalized growth,"S. cerevisiae deletion strains, locus YJR066W, strain TOR1 (second series), active compounds read low",0.996
same,normalized growth,"S. cerevisiae deletion strains, locus YJR066W, strain TOR1, active compounds read low",1.05
same,normalized growth,[1],0.988
same,normalized growth,"S. cerevisiae deletion strains, locus YKL048C, strain ELM1, active compounds read low",0.959
same,normalized growth,"S. cerevisiae deletion strains, locus YKL067W, strain YNK1, active compounds read low",0.976
same,normalized growth,"S. cerevisiae deletion strains, locus YKL101W, strain HSL1, active compounds read low",0.949
same,normalized growth,"S. cerevisiae deletion strains, locus YKL190W, strain CNB1, active compounds read low",0.924 (active)
same,normalized growth,"S. cerevisiae deletion strains, locus YKL193C, strain SDS22, active compounds read low",0.977
same,normalized growth,"S. cerevisiae deletion strains, locus YKL203C, strain TOR2, active compounds read low",1.04
same,normalized growth,"S. cerevisiae deletion strains, locus YLR039C, strain RIC1, active compounds read low",0.465 (active)
same,normalized growth,"S. cerevisiae deletion strains, locus YLR058C, strain SHM2 (second series), active compounds read low",0.996
same,normalized growth,"S. cerevisiae deletion strains, locus YLR085C, strain ARP6, active compounds read low",0.912
same,normalized growth,"S. cerevisiae deletion strains, locus YLR113W, strain HOG1, active compounds read low",0.888
same,normalized growth,"S. cerevisiae deletion strains, locus YLR133W, strain CKI1, active compounds read low",0.967
same,normalized growth,"S. cerevisiae deletion strains, locus YLR262C, strain YPT6, active compounds read low",0.427 (active)
same,normalized growth,"S. cerevisiae deletion strains, locus YLR403W, strain SFP1, active compounds read low",0.95
same,normalized growth,"S. cerevisiae deletion strains, locus YML070W, strain DAK1, active compounds read low",0.938
same,normalized growth,"S. cerevisiae deletion strains, locus YML094W, strain GIM5, active compounds read low",0.95
same,normalized growth,"S. cerevisiae deletion strains, locus YMR001C, strain CDC5, active compounds read low",0.99
same,normalized growth,"S. cerevisiae deletion strains, locus YMR205C, strain PFK2 (second series), active compounds read low",0.969
same,normalized growth,"S. cerevisiae deletion strains, locus YMR219W, strain ESC1, active compounds read low",0.998
same,normalized growth,[2],0.976
same,normalized growth,"S. cerevisiae deletion strains, locus YMR277W, strain FCP1, active compounds read low",0.978
same,normalized growth,[3],0.712
same,normalized growth,"S. cerevisiae deletion strains, locus YNL006W, strain LST8, active compounds read low",0.994
same,normalized growth,"S. cerevisiae deletion strains, locus YNL020C, strain ARK1, active compounds read low",0.953
same,normalized growth,[4],0.975
same,normalized growth,[5],0.976
same,normalized growth,"S. cerevisiae deletion strains, locus YNL161W, strain CBK1, active compounds read low",0.986
same,normalized growth,"S. cerevisiae deletion strains, locus YNL183C, strain NPR1, active compounds read low",0.967
same,normalized growth,"S. cerevisiae deletion strains, locus YNL207W, strain RIO2, active compounds read low",0.977
same,normalized growth,"S. cerevisiae deletion strains, locus YNL222W, strain SSU72, active compounds read low",0.978
same,normalized growth,"S. cerevisiae deletion strains, locus YNL298W, strain CLA4 (second series), active compounds read low",0.826 (active)
same,normalized growth,"S. cerevisiae deletion strains, locus YNL307C, strain MCK1 (second series), active compounds read low",0.969
same,normalized growth,"S. cerevisiae deletion strains, locus YNL322C, strain KRE1, active compounds read low",1
same,normalized growth,"S. cerevisiae deletion strains, locus YNR030W, strain Alg12, active compounds read low",0.856 (active)
same,normalized growth,"S. cerevisiae deletion strains, locus YOL006C, strain TOP1, active compounds read low",0.838
same,normalized growth,"S. cerevisiae deletion strains, locus YOL078W, strain AVO1, active compounds read low",0.963
same,normalized growth,"S. cerevisiae deletion strains, locus YOL136C, strain PFK27, active compounds read low",0.94
same,normalized growth,"S. cerevisiae deletion strains, locus YOR061W, strain CKA2, active compounds read low",0.966
same,normalized growth,"S. cerevisiae deletion strains, locus YOR119C, strain RIO1, active compounds read low",1.01
same,normalized growth,"S. cerevisiae deletion strains, locus YOR231W, strain MKK1, active compounds read low",0.945
same,normalized growth,"S. cerevisiae deletion strains, locus YOR329C, strain SCD5, active compounds read low",0.984
same,normalized growth,"S. cerevisiae deletion strains, locus YPL031C, strain PHO85, active compounds read low",0.969
same,normalized growth,[6],1.1
same,normalized growth,"S. cerevisiae deletion strains, locus YPL153C, strain RAD53, active compounds read low",0.963
same,normalized growth,"S. cerevisiae deletion strains, locus YPL204W, strain HRR25, active compounds read low",0.951
same,normalized growth,"S. cerevisiae deletion strains, locus YPL209C, strain IPL1, active compounds read low",0.974
same,normalized growth,"S. cerevisiae deletion strains, locus YPL241C, strain CIN2, active compounds read low",0.894
same,normalized growth,"S. cerevisiae deletion strains, locus YPL256C, strain CLN2, active compounds read low",1.03
same,normalized growth,"S. cerevisiae deletion strains, locus YPR025C, strain CCL1, active compounds read low",0.982
same,normalized growth,"S. cerevisiae deletion strains, locus YPR106W, strain ISR1, active compounds read low",0.986
same,normalized growth,"S. cerevisiae deletion strains, locus YPR111W, strain DBF20, active compounds read low",0.967
same,normalized growth,"S. cerevisiae deletion strains, locus YPR135W, strain CTF4, active compounds read low",0.711
same,normalized growth,"S. cerevisiae deletion strains, strain NNK1, active compounds read low",0.996
same,normalized growth,"S. cerevisiae deletion strains, strain TSCII, active compounds read low",0.984
same,normalized growth,"S. cerevisiae strains, strain wild type, active compounds read low",0.897 (active)
